Experimental data published in PubChem BioAssay (EPA / NIEHS).
Calls of active or inactive are those of the source. The calls were made as follows: active = hit-call score of the fitted dose curve at least 0.9, where 1 is the maximum; inactive = score below 0.9.

Assay: ATG_BRE_CIS: Attagene CIS-FACTORIAL HepG2 Assay for human Bone Morphogenetic Protein (BMP) Response Element (BRE) (AID 2282933)
Conditions: HepG2 BMP response element reporter, Attagene transcription factor profiling; actives raise or lower the signal
Protocol: ATG_CIS is a cell-based, multiplexed-readout assay that uses HepG2, a human liver cell line, with measurements taken at 24 hours after chemical dosing in a 24-well plate.ATG_BRE_CIS is one of 52 assay component(s) measured or calculated from the ATG_CIS assay. It is designed to make measurements of mRNA induction, a form of inducible reporter, as detected with fluorescence intensity signals by Reverse transcription polymerase chain reaction (RT-PCR) and Capillary electrophoresis technology.Data from the assay component ATG_BRE_CIS was analyzed into 1 assay endpoint. This assay endpoint, ATG_BRE_CIS, was analyzed with bidirectional fitting relative to DMSO as the negative control and baseline of activity. Using a type of inducible reporter, measures of mRNA for gain or loss-of-signal activity can be used to understand the reporter gene at the transcription factor-level as they relate to the gene SMAD1. Furthermore, this assay endpoint can be referred to as a primary readout, because this assay has produced multiple assay endpoints where this one serves a reporter gene function. To generalize the intended target to other relatable targets, this assay endpoint is annotated to the dna binding intended target family, where the subfamily is Smad protein.
Human liver HepG2 cells are transiently transfected with multiple reporter transcription units (MRTUs) in 6-well plates using FuGene 6 reagent (Roche; 3 ml FuGene/1 mg DNA). The MRTU constructs are regulated by a cis-regulating element (promoter). […] A major difference between the CIS and TRANS system is that in CIS activities of endogenous TFs are measured, whereas the TRANS assay evaluates changes in activities of exogenous, chimeric NR-Gal4 proteins. […] At the end of 24 hour incubation, total RNA was isolated using TriZol reagent (Invitrogen). The isolated RNA is then reverse-transcribed using oligo(dT) primer and Mo-MLV reverse transcriptase (Invitrogen) with DNAse I (Ambion) treatment for 30 min. The one-tenth of the produced cDNA was amplified by PCR using Taq DNA polymerase (Invitrogen) and two reporter sequence-specific primers. The PCR products were fluorescently labeled by primer extension with 6-arboxyfluorescein (6-FAM) 5'-labeled reporter sequence-specific primer (2 min at 95 C, 20 s at 68 C and 10 min at 72 C) and these products were digested with 5U of HpaI (New England Biolabs) for 2h at 37 C. The fragments were purified using Qiaquick PCR columns (Qiagen), analyzed on an ABI 3130xL genetic analyzer (Applied Biosystems) with peak positions identified by using a set of X-rhodamine (ROX)-labeled MapMarker1000 molecular weight standards (BioVentures). The raw capillary electrophoresis data was processed using Attagraph software (Attagene).

| SMILES | outcome | AC50 |
| --- | --- | --- |
| O=C(O)CCl | inactive |  |
| ClCCCCCCCl | inactive |  |
| N#Cc1cccc(C#N)c1 | inactive |  |
| C=CC(=O)OCCCCOC(=O)C=C | inactive |  |
| Nc1c(Cl)c(Cl)c(Cl)c(Cl)c1Cl | inactive |  |
| O=S(=O)(O)O | inactive |  |
| CCOP(=O)(OCC)Oc1ccc([N+](=O)[O-])cc1 | inactive |  |
| CC(Cc1ccc(C(C)(C)C)cc1)CN1C[C@@H](C)O[C@@H](C)C1 (stereo not given in full) |  | 50.3 µM (active) |
| C[N+](C)(C)CC(=O)[O-] | inactive |  |
| [N-]=[N+]=CC(=O)OC[C@H](N)C(=O)O | inactive |  |
| CC(=O)C=Cc1ccccc1 |  | 74.5 µM (active) |
| CCC(Br)(CC)C(=O)NC(N)=O | inactive |  |
| O=P(O)(Oc1ccccc1)Oc1ccccc1 | inactive |  |
| CCCCOP(=O)(O)OCCCC | inactive |  |
| CCOC(=O)C1OC1(C)c1ccccc1 (stereo not given) | inactive |  |
| CC(C)(Cl)Cl | inactive |  |
| c1ccc(Nc2ccc3ccccc3c2)cc1 | inactive |  |
| C=CCO | inactive |  |
| [Cl][Sb]([Cl])[Cl] | inactive |  |
| O=C1C(Cl)=C(Cl)C(=O)C(Cl)=C1Cl | inactive |  |

| SMILES | outcome | AC50 |
| --- | --- | --- |
| C[N+](C)(C)CC(=O)O | inactive |  |
| Cc1cc(C)c(C2=C(OC(=O)CC(C)(C)C)C3(CCCC3)OC2=O)c(C)c1 | inactive |  |
| CC(=O)/C=C/c1ccccc1 |  | 50 µM (active) |
| C=C(Cl)Cl | inactive |  |
| Clc1ccc(-c2ccccc2)cc1 | inactive |  |
| O=[N+]([O-])c1ccc(Cl)cc1 | inactive |  |
| CC(O)CN(CC(C)O)CC(C)O (stereo not given) | inactive |  |
| O=CNC(N1CCN(C(NC=O)C(Cl)(Cl)Cl)CC1)C(Cl)(Cl)Cl (stereo not given) | inactive |  |
| C[C@]12CC[C@H](O)C[C@H]1CC[C@@H]1[C@@H]2C[C@@H](O)[C@]2(C)[C@@H](C3=CC(=O)OC3)CC[C@]12O | inactive |  |
| N#CCCCl | inactive |  |
| CCOC(=O)COc1ccc(Cl)cc1Cl | inactive |  |
| N#CC(c1ccccc1)c1ccccc1 | inactive |  |
| CC(C)CCCCCCCOC(=O)c1ccccc1C(=O)OCCCCCCCC(C)C | inactive |  |
| Nc1ccccc1C(=O)OCCc1ccccc1 | inactive |  |
| CCC(C)c1cc(C(C)(C)C)cc(-n2nc3ccccc3n2)c1O (stereo not given) | inactive |  |
| CCN(CC)C(=S)S | inactive |  |
| CN1C[C@H](C(=O)N[C@]2(C)O[C@@]3(O)[C@@H]4CCCN4C(=O)[C@H](Cc4ccccc4)N3C2=O)C=C2c3cccc4[nH]cc(c34)C[C@H]21 | inactive |  |
| c1ccc2c(c1)CCCC2 | inactive |  |
| CN(C)C(=O)C(c1ccccc1)c1ccccc1 | inactive |  |
| O=[N+]([O-])O | inactive |  |
